Compounds without any hit were thinned out: in the full panel of roughly 83,000, 20% have a hit.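 Compound tested at a single concentration for 48 hours in 96-well plates; a percent growth value below 10 was scored as active.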 A number with no mark means an inactive call. Activity calls are given as the source filed them.

This test concerns MDA-MB-468 breast. In words: NCI-60 one-dose screen, 48 h (100 = growth as untreated, 0 = no growth, -100 = all killed). The conditions noted are these: 10 µM unless noted.
As to `O=C(/C=C/c1cccc([N+](=O)[O-])c1)c1ccc(O)c(CN2CCN(c3cc4c(cc3F)c(=O)c(C(=O)O)cn4C3CC3)CC2)c1`, the growth was -24.5% (active).
As for `CCN1C(=O)N(c2ccccc2)C2NN=c3s/c(=C4\C(=O)N(C(C)C)c5ccccc54)c(=O)n3C21` (stereo unspecified), the growth is 21.4%.
The result for `CN(C)CCCNc1c2ccc(Cl)cc2nc2c1oc1ccc(Cl)cc12` reads 36.4%.
The same measure for `Cc1ccc(S(=O)(=O)N2CCC(=O)c3ccccc32)cc1`: 25.7%; for `COc1cc(OC)cc(C(=O)Nc2cc(-c3cccnc3)nc(NCCCN3CCOCC3)n2)c1`: 83.2%; for `O=[N+]([O-])CC(O)c1ccccc1` (stereo unspecified): 98.7%.
Consider `COc1ccc(-c2nn(-c3ccc(NC(=O)c4ccc(Cl)c(C(F)(F)F)c4)cc3)cc2-c2ccncc2)cc1Cl`, for which the growth is 9.51% (active).
Turning to `CC(C)(C)N1CC(OC(N)=O)C1`, the growth is 84.9%.
Turning to `COC1=C(OC)C(=O)C(CCCCCCCCCCO)=C(C)C1=O`, the growth was -34.8% (active).
Turning to `COc1ccc2nc3cc(Cl)ccc3c(NCCN)c2c1`, the growth is -61.6% (active).
The result for `COc1ccc(-c2nnc3c4[nH]cnc4ncn23)c(OC)c1` reads -16.2% (active).
The result for `O=C(Nc1nc2cc(C(=O)N3CCN(C(c4ccccc4)c4ccccc4)CC3)ccc2o1)c1ccc(NC2CCCCC2)c([N+](=O)[O-])c1` reads 75.2%; that for `CCOc1c(C#N)c(Nc2ccc(S(N)(=O)=O)cc2)c(C#N)c2nnc(C)n12`, 105%.
The same measure for `CCN(CC)CCOC(=O)c1ccc(NC(=O)Nc2cccc(Cl)c2)cc1`: 103%; for `Cc1cc(=O)oc2cc(Oc3nc(-c4ccc(Cl)cc4)cn4c(-c5ccc(Cl)cc5)cnc34)ccc12`: 84.8%.
In the case of `COc1ccc2sc3c(NCCCNCCO)nc4ccccc4c3c(=O)c2c1`, the growth was 30.9%.
In the case of `CCN1C(=O)/C(=c2\sc3n(c2=O)C2C(NN=3)N(CC)C(=S)N2CC)c2ccccc21` (stereo unspecified), the growth was 104%.
Take `O=C(Nc1ccc([N+](=O)[O-])cc1)C(=O)Nc1ccc([N+](=O)[O-])cc1`: the growth was 105%.
For the molecule `CCOC(=O)/C=C/c1ccc([N+](=O)[O-])o1`, the growth is 53.6%.
In the case of `CC1(C)CC[C@]2(C(N)=O)CC[C@]3(C)C(=CC[C@@H]4[C@@]5(C)C/C(=C/c6cccnc6)C(=O)C(C)(C)[C@@H]5CC[C@]43C)[C@@H]2C1`, the growth was -17.1% [100 µM] (active).
On to `O=C(C1CCCCC1)[C@@H]1[C@]2(C(=O)NC3CCCCC32)[C@@H]2CCCN2[C@@]12C(=O)NC1CCC(Cl)CC12` (stereo partly specified), for which the growth is -67% [100 µM] (active).
The result for `Cn1cc(-c2noc(-c3cn(C)c4ncc(Br)cc34)n2)c2cc(Cl)ccc21` reads 82.3%; that for `O=C(O)c1cn(C2CC2)c2cc(N3CCN(Cc4ccc5ccccc5c4O)CC3)c(F)cc2c1=O`, 39.2%.
For `CC(C)(C)c1nn(-c2ccccc2)c2c1COCN2Cc1ccc(Cl)cc1`, the growth is 89%.
In the case of `Cc1cc(N(CCCNc2ccnc3cc(Cl)ccc23)Cc2ccco2)nc(Cl)n1`, the growth is 32.4%.
The same measure for `C/C=C1/CN(CCCCC)CC[C@H]1C(=O)c1cc2ccccc2[nH]1`: 90.7%; for `C#CC[C@@H]1C[C@]2(C)[C@H]3CC=C4[C@H]5[C@@H](C)[C@H](C)CC[C@]5(C(=O)NCCCN5CCN(CCCN)CC5)CC[C@@]4(C)[C@]3(C)CC[C@H]2C(C)(C)[C@H]1OC(C)=O`: -72.9% (active); for `CCOC(=O)c1cc(C(=O)c2ccc(OC)c(OC)c2)n2c1ccc1ccc3cccnc3c12`: 38.5%.
In the case of `Cc1nc2sc(C(=O)Nc3cccc(Cl)c3C)c(N)c2cc1C(O)c1ccccc1` (stereo unspecified), the growth is 18.5%.
Consider `COc1cnc2c(c1)C(=O)c1c-2n(CCCN2CCC(O)CC2)c(=O)c2cc(F)ccc12`, for which the growth is -57.2% (active).
As for `O=C(CCCCCCN1CC(=O)N2[C@@H](c3cc(F)cc(F)c3)c3[nH]c4ccccc4c3C[C@H]2C1=O)NO`, the growth is 50.4%.
`O=c1c2cc(F)ccc2sc2c(N3CCNCC3)nc3ccc(F)cc3c12`: the growth is -59.9% (active).
Take `Cc1c[n+](Cc2ccc3ccccc3c2)cn1Cc1ccc2ccccc2c1`: the growth was -22.6% (active).
For the molecule `O=C(NS(=O)(=O)c1ccccc1)n1cc(-c2ccncc2)c(-c2ccc(Cl)c(O)c2)n1`, the growth is 96.5%.
In the case of `CC(=O)CS(C)(=O)=O`, the growth is 109%.
Take `CCCCCCC12CCC(=O)N1CCc1cncn12` (stereo unspecified): the growth is 85%.

The record behind these values is PubChem BioAssay (NCI).
